D2 ag-1 – HTS Assay for Allosteric Agonists of the Human D2 Dopamine Receptor: Primary Screen for Agonists. AID 485358, 2010. HEK293 T-REx D2 cells, calcium flux agonist mode. activation, % at 2 µM. 340,000 tested, 0.53% active;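 active = activation over 3 SD above normal in the single-dose calcium agonist read, cut at about 30% in these data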; also: 0% is about no effect
Target sequence (P14416 whole entry, looked up): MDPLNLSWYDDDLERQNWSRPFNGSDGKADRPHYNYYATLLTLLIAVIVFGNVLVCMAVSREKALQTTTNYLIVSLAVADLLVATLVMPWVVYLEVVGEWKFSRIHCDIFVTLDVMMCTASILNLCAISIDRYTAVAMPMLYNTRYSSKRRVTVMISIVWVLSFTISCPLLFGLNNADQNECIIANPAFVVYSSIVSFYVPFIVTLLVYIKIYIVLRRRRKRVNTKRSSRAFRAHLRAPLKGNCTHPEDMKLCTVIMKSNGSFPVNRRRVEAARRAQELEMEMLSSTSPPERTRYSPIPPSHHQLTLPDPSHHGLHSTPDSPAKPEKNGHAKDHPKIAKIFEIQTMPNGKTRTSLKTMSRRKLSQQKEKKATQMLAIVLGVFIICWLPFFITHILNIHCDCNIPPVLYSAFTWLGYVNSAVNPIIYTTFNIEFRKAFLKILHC
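Calcium-flux readout, 1 cycle/sec over 180 s following compound pin transfer, in inducible HEK293 Trex D2 cells (force-coupled); dopamine controls included. Positive calcium responses during this window marked compounds as potential agonists.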
D2 PAM-1 – HTS Assay for Positive Allosteric Modulators of the Human D2 Dopamine Receptor: Primary Screen for Potentiators; D(2) dopamine receptor (Homo sapiens), P14416; HEK293 T-REx D2, calcium flux, EC20 dopamine potentiation; potentiation, % at 10 µM; 340,000 tested, 0.34% active; AID 485347, 2010;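 active = potentiation over 3 SD above the plate norm, cut at about 30% in these data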; also: 0% is about no effect
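Cells plated with tetracycline inducer and held overnight at 30 C; calcium dye loaded 30–90 min at room temperature; baseline taken, compound added and read 180 s; EC20 dopamine then added and read 180 s.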
D2 ag-2 – Beta-Arrestin HTS for Positive Allosteric Modulators of the Human D2 Dopamine Receptor: Agonists; DiscoveRx PathHunter D2 beta-arrestin, luminescence, 90 min; 100% = 57 uM dopamine signal; activation, % (concentration not given with the values); 360,000 tested, 0.084% active; AID 624465, 2012; in the data active = activation above about 40%
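Agonist mode: compounds alone added to overnight-plated D2 PathHunter cells for 90 min at 37 C, with 57 uM final dopamine (EC100) defining full response. Beta-arrestin recruitment detected by chemiluminescent reagent, read after 1 h at ambient temperature.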
D2 antag – HTS Assay for Allosteric Antagonists of the Human D2 Dopamine Receptor: Primary Screen for Antagonists; AID 485344, 2010; HEK293 TREx D2 cells, calcium flux, dopamine EC80; inhibition, % at 10 µM; D(2) dopamine receptor (Homo sapiens), P14416; 340,000 tested, 2% active; in the data active = inhibition above about 30%; inactive = below that, where a call was filed; also: 0% is about no effect
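In this primary screen, negative modulation is detected by tracking calcium flux after an EC80 dopamine challenge in inducible HEK293 T-REx D2 cells preexposed to test compound for 180 s.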
D2 PAM-2 – Beta-Arrestin HTS for Positive Allosteric Modulators of the Human D2 Dopamine Receptor: Potentiators. D(2) dopamine receptor (Homo sapiens), P14416. DiscoveRx D2 beta-arrestin cells, luminescence, 90 min; 100% = 57 uM dopamine signal. potentiation, % (test concentration not listed). 360,000 tested, 0.23% active. AID 624464, 2012; in the data active = potentiation above about 50%
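PathHunter D2 cells, attached overnight at 37 deg C, received compound in DMSO plus dopamine at EC20 (50 nM final) for 90 min at 37 deg C. Beta-arrestin recruitment was read as luminescence after 1 h with detection reagent at ambient temperature.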
Numbers without * were called inactive; u = inconclusive; x = no result given; ! = not confirmed by another sample. In the library only some 2.4% were active in any assay of this set; here they are far more common.

SMILES | D2 ag-1 | D2 PAM-1 | D2 ag-2 | D2 antag | D2 PAM-2
c1coc(CNC2CCCCCCC2)c1 | 0 | 1 | -2 | -5 | 21
CC1CN(CCCSc2ccc(Cl)cc2)CC(C)O1 (stereo unspecified) | -2 | -21 | -2 | 11 | -23
CCN1CCN(CC(O)COCc2ccccc2)CC1 (stereo unspecified) | 1 | 2 | -2 | -5 | -7
CCCCN(C)c1c(C)nc2ccc(C(=O)N(CC)CCN(C)C)cn12 | x | x | -4 | x | -15
CN1CCN(CCOC2Cc3ccccc3Sc3ccc(Cl)cc32)CC1 (stereo unspecified) | 0 | -41 | -2 | 88* | -37
C/C(Cn1cnc([N+](=O)[O-])n1)=N\NC(=O)c1ccccc1 | -1 | -9 | -1 | -7 | 2
Cc1cc(C)c2nc(-c3ccccn3)cc(C(=O)NCc3cc(C)n(C)n3)c2c1 | 0 | -13 | -4 | 35* | 5
Cc1cc(C(=O)N2CCN(S(=O)(=O)c3ccccc3F)CC2)c(C)o1 | 0 | 47* | 2 | -2 | -2
O=C(Nc1cc(C(F)(F)F)ccc1Cl)C1CCN(c2nnc(-n3cccc3)s2)CC1 | 0 | -18 | 0 | 62* | -22
COc1ccc(CCN2C(=O)N(c3ccc(F)cc3)C(=O)C2CC(=O)Nc2ccc(OC)cc2)cc1 (stereo unspecified) | 0 | -17 | x | x | x
O=[N+]([O-])c1ccc(Sc2ccncn2)c([N+](=O)[O-])c1 | x | x | u | x | -16
COCc1nc(-c2ccc(-c3ccccc3)nc2OC)no1 | 0 | 5 | -1 | 42* | -4
Nc1c(C(=O)N2CCOCC2)sc2nc3c(cc12)CCCC3 | 0 | 33* | 1 | -8 | -2
CC(C)=CCN1CCC(n2nccc2NC(=O)c2ccccc2Cl)CC1 | 0 | -17 | -7 | 16 | -24
COc1cccc(-n2c([S-])c(C(=O)Nc3ccc(C(F)(F)F)cc3)[n+]3ccccc23)c1 | -1 | -24 | x | 35* | x
O=[N+]([O-])c1ccccc1/C=C/CN1CCCCC1 | 0 | -18 | 6 | 36* | -20
CCOc1ccc(-c2nc3c(C#N)c[nH]n3c2NC2CCCCC2)cc1 | x | 2 | x | x | x
O=C1CCSc2ccc(Cl)cc2N1Cc1cccc(Cl)c1 | 0 | 12 | -4 | 33* | -14
CCC(C)(C)NC(=O)C(c1cccn1C)N(C(=O)Cn1nnc2ccccc21)c1ccc(OC)cc1OC (stereo unspecified) | 0 | 1 | -3 | 30* | -12
CCNc1nc(OC)nc(Oc2ccc(=O)n(-c3ccccc3)n2)n1 | 1 | 38* | -1 | -6 | -7
CC(C)OCCCNC(=O)c1ccc2c(c1)NC(=O)c1ccccc1S2 | -1 | 37*! | 2 | -17 | -1
Cc1cc(Cl)c2oc(C(=O)N(C)C3CCOC3)c(C)c2c1 (stereo unspecified) | 0 | 88* | -2 | -7 | -14
Cc1onc(C(=O)Nc2cccnc2Cl)c1[N+](=O)[O-] | 0 | 2 | 4 | 6 | 2
COC(=O)CCC(=O)OC1(C)C(=O)C2=CN(C(CO)CO)C(c3ccc(OC)cc3)=CC2=C(Br)C1=O (stereo unspecified) | 3 | -10 | x | 30* | x
O=C1C(=O)N(C2CCN(C(=O)c3cccc(Cl)c3)CC2)CCN1Cc1ccc(F)cc1 | 0 | 0 | x | x | x
SMILES | D2 ag-1 | D2 PAM-1 | D2 ag-2 | D2 antag | D2 PAM-2
C=CCn1c(CNC(=O)c2ccccc2F)nnc1SCc1nc2ccccc2c(=O)[nH]1 | x | 38* | 13 | x | -31
Clc1ccccc1OCCN1CCCCC1 | 1 | -33 | -4 | 44* | -37
Cc1ccccc1OCc1nc2ccccc2c(=O)n1/N=C/c1cn[nH]c1-c1ccccc1 | 0 | -2 | -2 | 57* | 8
Cc1cc(Br)ccc1OCCn1ccnc1 | 0 | -3 | 70* | 5 | -10
O=C(NCc1ccccc1Cl)c1ccc(CSCc2cccc(F)c2)o1 | x | -3 | x | x | x
Nc1c(C(=O)CSc2n[nH]c(-c3ccccc3Br)n2)c(=O)[nH]c(=O)n1C1CC1 | 0 | -6 | -4 | -11 | -7
CCSc1nc(-c2ccc(OC)cc2)nc2c1Cc1c(CO)cnc(C)c1O2 | x | -6 | x | x | x
COc1ccc(NC(=S)N(CCCN2CCC(C)CC2)Cc2cccs2)cc1 | -1 | x | -1 | 18 | -18
CCCCC(=O)Nc1nc2c(s1)COc1ccccc1-2 | 3 | -5 | -1 | 52* | -4
CCOC(=O)c1cccc(NC(=O)C(C)n2c(C)c3cnn(-c4ccccc4)c(=O)c3c2C)c1 (stereo unspecified) | 0 | 11 | x | x | x
O=S(=O)(NCc1nc2cccnc2n1Cc1ccc(F)cc1)c1ccc2c(c1)CCCC2 | 0 | -11 | x | x | x
COc1ccc(N2CCN(CCS(=O)(=O)c3cc(Cl)ccc3Cl)CC2)cc1 | 0 | -10 | 5 | 11 | -2
CCC(C)n1c(NC(=O)c2ccccc2)c(C#N)c2nc3ccccc3nc21 (stereo unspecified) | 0 | -7 | -6 | -6 | -11
S=C1SC2(CCCCCC2)NC2=C1CCCCC2 | x | x | -8 | x | -16
Cc1ccc(C(=O)COC(=O)CSc2cccc3cccnc23)c(C)c1 | x | x | -5 | x | 57*
CC(OC(=O)c1c2c(nc3ccccc13)/C(=C\c1ccc3c(c1)OCO3)CCC2)C(=O)Nc1ccc(S(N)(=O)=O)cc1 (stereo unspecified) | 100* | 7 | 9 | 8 | 6
CC(/C=N/NC(=O)c1cccc(F)c1)=C\c1ccccc1 | -1 | -38 | 3 | 33* | -18
CCCC(=O)Nc1ccc(C(=O)COC(=O)c2cc(C)oc2C)cc1 | 1 | -2 | -1 | 35* | 3
CCOc1ccc(C(=O)N(Cc2cc(OC)c(OC)c(OC)c2)c2ccccn2)cc1 | 0 | x | x | x | x
Nc1nc(CN2CCCCCC2)nc(Nc2ccccc2)n1 | -1 | 7 | 0 | 10 | -4

Screening data deposited in PubChem BioAssay by National Center for Advancing Translational Sciences (NCATS).
